This passage reports binding signal results from publication PMC10668032, “Altered binding affinity of SIX1-Q177R correlates with enhanced WNT5A and WNT pathway effector expression in Wilms tumor”.

Whole data set: some 33,000 sequences, median “e-score” near -0.053, cut for the highest 2% near 0.38. The sample holds the highest values, similar sequences and a random draw of the others, so the mix is not that of the screen.

The target in this assay is T1, SIX1 homeodomain (reference allele) (human, UniProt Q15475 108-198).
T1 sequence: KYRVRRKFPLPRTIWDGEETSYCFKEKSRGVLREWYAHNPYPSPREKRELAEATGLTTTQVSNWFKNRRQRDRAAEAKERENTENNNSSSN
Put plainly: universal protein binding microarray; Universal all-10-mer PBM (8x60K, AMADID 030236), 300 nM GST-tagged protein, Alexa Fluor 488 anti-GST; buffer, salt, pH and temperature not stated (as in Berger); high values mean tight binding. Conditions: protein: ivt; tags: N-terminal GST; dsDNA, one strand shown. The gist of the method: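 After in vitro transcription/translation, GST-tagged homeodomains were quantified against a recombinant GST standard curve by anti-GST western blot. They were then placed in duplicate at 300 nM final concentration on universal 'all 10-mer' protein binding microarrays of 8×60K format.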
As to GAGATCGC, the binding signal was determined as 0.27 ± 0.0213 E-score.
Turning to CGTGTATA, the binding signal stood at 0.247 ± 0.0518 E-score.
Next, GATAGGCC: 0.209 ± 0.0213 E-score; GGTGTTTA: 0.203 ± 0.0284 E-score; CAGATCAG: 0.353 ± 0.0153 E-score.
The value for ATACGACG was 0.191 ± 0.00652 E-score; that for ACCTATCA was 0.336 ± 0.0088 E-score; that for GATACAGA was 0.268 ± 0.0783 E-score.
Turning to ATATGGAC, the binding signal was 0.173 ± 0.0129 E-score.
The value for GATGATCA was 0.315 ± 0.00602 E-score; that for CCAGGGTA was 0.221 ± 0.0174 E-score.
Regarding GTTGGATA, the binding signal amounted to 0.295 ± 0.00342 E-score.
Take AGATACCT: the binding signal was found to be 0.42 ± 0.0259 E-score.
The value for ATCCATTA was 0.244 ± 0.00287 E-score; that for GATATCTA was 0.392 ± 0.0618 E-score; that for CTGATCTA was 0.2567 ± 0.000955 E-score.
The value for AGGTGTTG was 0.2361 ± 0.00141 E-score.
As for CATCCGTA, the binding signal worked out at 0.168 ± 0.00426 E-score.
The value for AATTGATA was 0.344 ± 0.0859 E-score; that for CTCAATAC was 0.259 ± 0.0252 E-score.
Next, TGATGCCA: 0.152 ± 0.025 E-score; CCCATCCG: 0.191 ± 0.101 E-score.
The value for AAAAGTAT was 0.204 ± 0.154 E-score.
Consider ATACCGTG, for which the binding signal came out at 0.384 ± 0.0192 E-score.
Next, GAGGATAA: 0.278 ± 0.00471 E-score; CAGGGCGA: 0.216 ± 0.0603 E-score; AGGATAGC: 0.229 ± 0.0872 E-score.
The value for AGTGATAC was 0.489 ± 0.00626 E-score; that for ATCATACA was 0.306 ± 0.0152 E-score.
The value for GAATAATA was 0.226 ± 0.111 E-score; that for CGGTGTCC was 0.352 ± 0.0179 E-score.
Consider ACCGATAT, for which the binding signal amounted to 0.396 ± 0.00927 E-score.
The value for TAGGATCA was 0.409 ± 0.017 E-score; that for ATCCTTCG was 0.228 ± 0.0545 E-score.
The value for AATACCCA was 0.2902 ± 0.00209 E-score; that for AAGACACC was 0.347 ± 0.0269 E-score; that for AAGGATAG was 0.195 ± 0.0349 E-score.
For AAGGTATT, the binding signal was determined as 0.248 ± 0.0945 E-score.
The value for CATATACG was 0.24 ± 0.0369 E-score; that for ACACCTAC was 0.191 ± 0.0849 E-score.
Regarding ACGATCCA, the binding signal was 0.284 ± 0.0277 E-score.
The value for ACGGTGTA was 0.255 ± 0.00781 E-score; that for CGTATACC was 0.367 ± 0.014 E-score; that for CTGTATTA was 0.18 ± 0.00737 E-score.
For the sequence ATATCGGG, the binding signal was 0.4018 ± 0.00171 E-score.
The value for AAATATCC was 0.271 ± 0.0279 E-score; that for CGAGATAC was 0.381 ± 0.00544 E-score.
Next, CCCGTGTA: 0.171 ± 0.0224 E-score.
The value for CATATGGG was 0.179 ± 0.0474 E-score; that for ACTATCGC was 0.2364 ± 0.00196 E-score; that for CCAGATAA was 0.234 ± 0.0252 E-score.
With ATATATCG, the binding signal was found to be 0.372 ± 0.0566 E-score.
The value for CCATTATA was 0.177 ± 0.0248 E-score; that for AGTATCGA was 0.418 ± 0.0178 E-score; that for TATCATGA was 0.382 ± 0.0397 E-score.
Next, GAAGTATC: 0.407 ± 0.0492 E-score; CGATTAAA: 0.156 ± 0.0382 E-score; CGCGGATC: 0.365 ± 0.0314 E-score.
Consider ATATCGCA, for which the binding signal was 0.42 ± 0.0293 E-score.
Regarding AAGGGATT, the binding signal was 0.188 ± 0.061 E-score.
Consider GAGGATAC, for which the binding signal was found to be 0.403 ± 0.0104 E-score.
The value for AGGGTATC was 0.4907 ± 0.00122 E-score; that for AGATCCCG was 0.302 ± 0.0627 E-score.
For the sequence AAGTATTA, the binding signal was determined as 0.254 ± 0.109 E-score.
Next, ATATCCTC: 0.426 ± 0.02 E-score; ATAGATCC: 0.302 ± 0.00993 E-score; ATTATCAA: 0.165 ± 0.0524 E-score.
Take CCGGGTGA: the binding signal was determined as 0.201 ± 0.0475 E-score.
Next, AATGTATC: 0.363 ± 0.0137 E-score; ATCTTCTA: 0.227 ± 0.0812 E-score.
Next, CACCCCTC: 0.251 ± 0.0895 E-score; GGCGATCA: 0.338 ± 0.00739 E-score; AAGTATCC: 0.388 ± 0.0363 E-score.
As to AATCGATA, the binding signal turned out to be 0.335 ± 0.0577 E-score.
The value for ATTATCCG was 0.351 ± 0.0414 E-score; that for GCTGACAC was 0.246 ± 0.0761 E-score.
In the case of ATGCCAGG, the binding signal came to 0.161 ± 0.00747 E-score.
The value for ACCATCTA was 0.159 ± 0.0813 E-score; that for GATACGGC was 0.4543 ± 0.00163 E-score; that for CATCGAAG was 0.178 ± 0.0656 E-score.
Next, GTCTGATA: 0.294 ± 0.0149 E-score; CCACGATC: 0.195 ± 0.0938 E-score.
The value for TGATCACA was 0.254 ± 0.0125 E-score; that for ACTAGATC was 0.181 ± 0.003 E-score.
For the sequence ATACGGTA, the binding signal was 0.405 ± 0.0105 E-score.
The value for CTCTCCCC was 0.164 ± 0.0775 E-score.
In the case of ATCAGATA, the binding signal is 0.378 ± 0.0255 E-score.
The value for ATACCATG was 0.362 ± 0.0283 E-score; that for ATACATCG was 0.238 ± 0.0407 E-score; that for ATACACTG was 0.338 ± 0.00871 E-score.
Turning to AAATCCCC, the binding signal was 0.181 ± 0.0853 E-score.
For the sequence ACACCTAG, the binding signal was determined as 0.231 ± 0.0166 E-score.
On to AGGATCAG, for which the binding signal is 0.368 ± 0.0142 E-score.
As to GGGGGATA, the binding signal amounted to 0.4424 ± 0.00147 E-score.
The value for AGGATATC was 0.466 ± 0.0183 E-score; that for GGATACTA was 0.371 ± 0.0235 E-score; that for GACGATCC was 0.387 ± 0.0391 E-score.
The value for GGGGATGA was 0.267 ± 0.0256 E-score; that for TGGTGACA was 0.156 ± 0.0327 E-score; that for AGGACACC was 0.366 ± 0.0116 E-score.
Turning to ATCAGGCG, the binding signal amounted to 0.25 ± 0.0206 E-score.
Next, GGGGATCA: 0.4469 ± 0.0011 E-score; CTACACCC: 0.263 ± 0.044 E-score.
The value for ATATGGAT was 0.371 ± 0.00838 E-score; that for CTCGTGTA was 0.158 ± 0.00844 E-score.
On to ATCTTACC, for which the binding signal was 0.296 ± 0.0402 E-score.
In the case of CATCGGGA, the binding signal stood at 0.164 ± 0.0507 E-score.
ACTAGGAT: the binding signal was determined as 0.187 ± 0.0427 E-score.
Next, CTGAGCCC: 0.161 ± 0.049 E-score; TACTCACA: 0.165 ± 0.0208 E-score.
Next, AATGGATA: 0.354 ± 0.0168 E-score.
